From PubChem BioAssay (NCATS)
Several values for one entry are separate records, joined by “and”; a condition that tells them apart may be missing. Equal values may be shown once. Records with an inconclusive call do not appear. Where a call stands in place of a potency, no number is given. Activity calls are given as the source filed them. Unless noted, the call rests on the fitted dose curve.

test: Cytotoxicity counterscreen for inhibitors of SARS-CoV-2 cell entry (AID 1645845); settings: cell viability (SARS-CoV-2 entry assay cells); series mostly up to 57.1 µM; further: nearly all actives have a fitted effect of over 50% in size
In short: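 After a 15 min room-temperature ATPLite 1step step, luminescence reflected ATP remaining in HEK293-ACE2 cells exposed to compound for 1 h plus 48 h at 37 C, with percent activity set by cell and no-cell controls.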

Compound | Potency | activity change, negative = cytotoxicity | outcome
Cc1nc2ccc(CN(C)c3ccc(C(=O)N[C@@H](CCC(=O)O)C(=O)O)s3)cc2c(=O)[nH]1 | inactive |  | 
CNCCC=C1c2ccccc2CCc2ccccc21 | inactive |  | 
CC(=O)OCC(=O)[C@H]1CC[C@H]2[C@@H]3CCC4=CC(=O)CC[C@]4(C)[C@H]3CC[C@]12C | inactive |  | 
Cc1cc(NS(=O)(=O)c2ccc(N)cc2)nc(C)n1 | inactive |  | 
CC(C)(C)C(=O)Oc1ccc(S(=O)(=O)Nc2ccccc2C(=O)NCC(=O)O)cc1 | inactive |  | 
CCOP(=S)(OCC)Oc1ccc2c(C)c(Cl)c(=O)oc2c1 | inactive |  | 
Cc1cc2c(cc1CC(=O)c1sccc1S(=O)(=O)Nc1onc(C)c1Cl)OCO2 | inactive |  | 
NCCCNCCSP(=O)(O)O |  | -16.9% [at 11.3 µM] (inactive) | 
CCOC(=O)C1=C(COCCN)NC(C)=C(C(=O)OC)C1c1ccccc1Cl (centres undefined) | inactive |  | 
COC(=O)C1=C(C)NC(C)=C(C(=O)OCC(C)=O)C1c1ccccc1[N+](=O)[O-] (centres undefined) | inactive |  | 
CCc1cc(C(N)=S)ccn1 | inactive |  | 
CCCCCCCCCCCCCCCCCC(=O)O | inactive |  | 
CCCCCCNC(=O)n1cc(F)c(=O)[nH]c1=O | inactive |  | 
Cc1c(C)c2c(c(C)c1O)CCC(C)(COc1ccc(CC3SC(=O)NC3=O)cc1)O2 (centres undefined) | inactive |  | 
CC(C)[C@H](N)C(=O)OCC(CO)OCn1cnc2c(=O)[nH]c(N)nc21 (some centres undefined) | inactive |  | 
COc1cccc2c1C(=O)c1c(O)c3c(c(O)c1C2=O)C[C@@](O)(C(=O)CO)C[C@@H]3O[C@H]1C[C@H](N)[C@@H](O)[C@H](C)O1 | inactive |  | 
CCCCCCCCCCCCCCCCOP(=O)([O-])OCC[N+](C)(C)C | inactive |  | 
N#C[C@H]1C[C@H]2C[C@@H]2N1C(=O)[C@@H](N)C12CC3CC(CC(O)(C3)C1)C2 | inactive |  | 
COc1ccc(O)cc1 | inactive |  | 
NCCNCCNCCNCCN |  |  | inactive [at 11.3 µM]
CCCCCCCCCCCCCCCCCCO | inactive |  | 
N#Cc1ccc2c(c1)N(CCCN1CCC(O)CC1)c1ccccc1S2 | inactive |  | 
Cn1c(=O)c2[nH]c(Br)nc2n(C)c1=O | inactive |  | 
Nc1nc2[nH]cc(CCc3ccc(C(=O)N[C@@H](CCC(=O)O)C(=O)O)cc3)c2c(=O)[nH]1 | inactive |  | 
CN1[C@@H]2CC[C@H]1CC(OC(c1ccccc1)c1ccccc1)C2 (some centres undefined) | inactive |  | 
Cn1c(=O)c2[nH]cnc2n(C)c1=O | inactive |  | 
CC(C)=CCC/C(C)=C/CC/C(C)=C/CCC(=O)OC/C=C(\C)CCC=C(C)C | inactive |  | 
Nc1ccn([C@@H]2O[C@H](CO)[C@@H](O)C2O)c(=O)n1 (some centres undefined) | inactive |  | 
Clc1ccc(C(c2ccc(Cl)cc2)C(Cl)(Cl)Cl)cc1 | inactive |  | 

test: Primary qHTS to identify inhibitors of SARS-CoV-2 cell entry (AID 1645846); settings: SARS-CoV-2 pseudovirus cell entry assay, luminescence; activity change, negative = inhibition: at 57.1 µM (top of the series) unless noted; series mostly up to 57.1 µM; further: nearly all actives have a fitted effect of over 45% in size; further: potency means the concentration at half of the fitted maximal effect
In short: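 HEK293-ACE2 (Expi293F, stable hACE2), 1500 cells/well, o/n 37C; cpd 23 nL pin, 1 h; MLV-PP w/ SARS-CoV-2-S (Wuhan-Hu-1, Δ19 C-term); 48 h 37C; Bright-Glo luminescence; normalized vs S-PP and bald PP.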

Compound | activity change, negative = inhibition | Potency
Cc1cc(NS(=O)(=O)c2ccc(N)cc2)nc(C)n1 | -52.4% | 
C[n+]1c2cc(N)ccc2cc2ccc(N)cc21 (tested in a mixture with another compound) |  | 7.94 µM (active)
CCOP(=S)(OCC)Oc1ccc2c(C)c(Cl)c(=O)oc2c1 | 69.2% | 
Cc1cc2c(cc1CC(=O)c1sccc1S(=O)(=O)Nc1onc(C)c1Cl)OCO2 | -56.4% | inactive
COc1cccc2c1C(=O)c1c(O)c3c(c(O)c1C2=O)C[C@@](O)(C(=O)CO)C[C@@H]3O[C@H]1C[C@H](N)[C@@H](O)[C@H](C)O1 | -93.2% and -92.9% | 
Clc1ccc(C(c2ccc(Cl)cc2)C(Cl)(Cl)Cl)cc1 | 2.18% | 

test: Primary qHTS for inhibitors of nuclear receptor binding SET domain protein 2 (NSD2) in an isogenic RCH-ACV NSD2 p.E1099K mutant (9B) (AID 1645876; active means well fitted curve in the direction sought with a large enough effect; an effect the other way counts as inactive or inconclusive; further: nearly all actives have a fitted effect of over 70% in size; further: potency means the concentration at half of the fitted maximal effect); settings: RCH-ACV NSD2 E1099K (9B) viability, CellTiter-Glo, 72 h; series mostly up to 44.9 µM

Compound | Potency
Clc1cccc(SC2CCNCC2)n1 | inactive
CCCN(CCC)C(=O)Cc1c(-c2ccc(Cl)cc2)nc2ccc(Cl)cn12 | inactive
CCOP(=S)(OCC)Oc1ccc2c(C)c(Cl)c(=O)oc2c1 | 7.5 µM (active)
Clc1ccc(C(c2ccc(Cl)cc2)C(Cl)(Cl)Cl)cc1 | inactive

test: Primary qHTS for inhibitors of nuclear receptor binding SET domain protein 2 (NSD2) in an RCH-ACV wild type WT cells (2C) (AID 1645877; active means well fitted curve in the direction sought with a large enough effect; an effect the other way counts as inactive or inconclusive; further: nearly all actives have a fitted effect of over 70% in size; further: potency means the concentration at half of the fitted maximal effect); settings: RCH-ACV (leukaemia line) NSD2 WT (2C) viability, CellTiter-Glo, 72 h; series mostly up to 44.9 µM

Compound | Potency
Clc1cccc(SC2CCNCC2)n1 | inactive
CCCN(CCC)C(=O)Cc1c(-c2ccc(Cl)cc2)nc2ccc(Cl)cn12 | inactive
CCOP(=S)(OCC)Oc1ccc2c(C)c(Cl)c(=O)oc2c1 | 6.68 µM (active)
Clc1ccc(C(c2ccc(Cl)cc2)C(Cl)(Cl)Cl)cc1 | inactive
